Measured values from PubChem BioAssay AID1578 (Sanford-Burnham Center for Chemical Genomics, 2009).
“And” between values parts separate entries of the source, which are not always exact repeats. Equal values may be shown once. The campaign covered roughly 290,000 compounds. About 3,000 (1%) were called active. Many of the other results were omitted from the sample, so actives are more common in it than they were. Unmarked numbers belong to inactive results. No stated cut-off is given here; in the data, active means inhibition mostly above about 36% (no sharp cut-off); inactive means mostly below about 34%.

Assay: NOD1 signaling inhibitors, primary screen, cell-based, luminescence, uHTS (AID 1578);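 further: HEK-293T reporter cells stimulated with the NOD1 agonist gamma-tri-DAP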
Settings: NOD1-driven NF-kB luciferase reporter cells, at 4 µM, active compounds read high

Point of comparison: `COc1ccccc1CNCc1cccc(Oc2ccccc2)c1`, inhibition -7.9%. Against it:
- C/C(=N\N=C(N)N)c1cc(Cl)ccc1Cl — lower, -23.9%
- CCNc1nc(Oc2ccc(C(=O)OC)cc2)nc(N(C)C)n1 — lower, -15.3%
- O=C(O)c1cccc(Nc2c3ccccc3nc3ccccc23)c1 — lower, -9%
- Cc1ccc(O)c(Nc2c3ccccc3nc3ccccc23)c1 — higher, 12.5%
- COc1cccc(CNC(=O)Cn2cccc2)c1 — higher, 18.5%
- COc1cccc(CNC(=O)Cc2ccc(Br)cc2)c1 — lower, -16.7%
- Cc1cccc(NS(=O)(=O)c2ccc(NC(=O)N3CCCCC3)cc2)c1 — higher, 22.5%
- CC(=O)c1cccc(NC(=O)c2ccc(C(=O)Nc3cccc(C(C)=O)c3)nc2)c1 — lower, -11.1%
- Cc1ccc(S(=O)(=O)Nc2cccc(C(=O)Nc3cc(C)ccn3)c2)cc1 — lower, -15.9%
- CS(=O)(=O)c1ccc2nc(NC(=O)c3ccc(NS(=O)(=O)c4ccc(F)c(F)c4)cc3)sc2c1 — higher, -2.4%
- CS(=O)(=O)c1ccc2nc(NC(=O)c3cccc(Cl)c3)sc2c1 — higher, -1.3%
- Cc1cccc(NS(=O)(=O)c2cccc(C(=O)Nc3cccc(C(=O)O)c3)c2)c1 — lower, -23.8%
- CC(=O)Nc1cccc(NC(=O)c2ccc(C(=O)Nc3cccc(NC(C)=O)c3)nc2)c1 — lower, -19.3%
- CC(=O)c1cccc(NC(=O)N2CCCCCC2)c1 — lower, -8.3%
- COc1ccc(-c2noc(N3CCC(C(=O)NCc4ccc(F)cc4)CC3)n2)cc1 — lower, -38.2%
- COc1ccc(/C=C2/Sc3ccc(C(=O)NCCCN4CCOCC4)cc3NC2=O)cc1OC — higher, 29.5%
- COC(=O)CS(=O)(=O)c1cc(Br)cc2c1N(C(C)=O)CC2 — lower, -37.1%
- CCc1cc(/C(Cc2ccccn2)=N\Nc2ccccc2)c(O)cc1O — lower, -20.2%
- CCCNCc1cc(OC)c(OCC(=O)Nc2ccccc2)cc1Br — lower, -23.4%
- Cc1cccc(C)c1Nc1nnc(SCC(=O)Nc2cc(S(=O)(=O)N3CCCCC3)ccc2Cl)s1 — higher, 44.5%
- Clc1ccc(CN2CCC(Cc3ccccc3)CC2)cc1 — lower, -18.7%
- CCOc1ccc(CN2CCC(Cc3ccccc3)CC2)cc1 — lower, -22.4%
- c1coc(CNc2nc(-c3ccncc3)cs2)c1 — lower, -35.7%
- CCOC(=O)C1CCN(C(=O)CCCn2nc(C)c3c(C)n(-c4ccc(C)cc4)nc3c2=O)CC1 — higher, -4.8%
- CC(C)C[C@H](NC(=O)OC(C)(C)C)c1n[nH]c(=S)n1N — lower, -16.1%
- CCN(C(=O)Cn1c(=O)oc2ccccc21)C1CCS(=O)(=O)C1 (centres undefined) — lower, -9.7%
- CC(=O)N1c2ccc(S(=O)(=O)N3CCC(C(=O)Nc4ccccn4)CC3)cc2CC1C (centres undefined) — lower, -41.4%
- CC(=O)N1c2ccc(S(=O)(=O)N3CCC(C(=O)Nc4cccc(C)c4)CC3)cc2CC1C (centres undefined) — lower, -24.4%
- CC(C)[C@@H](N)C(=O)N/N=C/c1ccc2ncccc2c1 — higher, -2%
- CSCC[C@H](NC(=O)[C@H]1CC[C@H](CNC(=O)[C@@H]2CCCN2)CC1)C(=O)O — lower, -8.2%
- COCCn1c(C)cc(/C=C2/NC(=O)N(Cc3ccc(C)cc3)C2=O)c1C — higher, -2.2%
- CCCCNC(=O)[C@H](Cc1c[nH]c2ccccc12)NC(=O)c1ccccc1Cl — lower, -18.4%
- CCN=c1scc(-c2ccc3c(c2)NC(=O)CO3)n1N=C1CCCC1 — higher, 51.7%
- COCCN=c1scc(-c2ccc3c(c2)NC(=O)CO3)n1/N=C(\C)c1ccc(O)cc1 — higher, -6.7%
- CCCCCC1=NN2C(=O)CC(=O)N=C2S1 — higher, 11.6%
- O=c1c2nnn(-c3cccc(F)c3)c2ncn1Cc1ccccn1 — higher, -4.3%
- O=C(N/N=C/c1ccc([N+](=O)[O-])cc1)c1[nH]ncc1Br — higher, -5%
- Cc1cc(C)n(CC(=O)NCc2cc(-c3nn(C)c(=O)c4ccccc34)ccc2C)n1 — lower, -14%
- Cc1ccc(-c2nn(C)c(=O)c3ccccc23)cc1CNC(=O)Cn1nc(-c2ccccc2)c2ccccc2c1=O — higher, 12.8%
- Cc1ccc2[nH]c3c(c2c1)CCNC3=O — lower, -41.5%
- CCOC(=O)[C@@H]1[C@H]2COc3cc(OC)ccc3[C@@H]2N2C(=O)N(c3ccc(Br)cc3)C(=O)[C@@]12C — lower, -23.3%
- CN(C)C(CNc1ncccn1)c1ccccc1 (centres undefined) — lower, -14.6%
- CC(C)(C)OC(=O)N1CCC(CC2CC(c3cccc(Br)c3)=NO2)(C(=O)O)CC1 (centres undefined) — lower, -12.7%
- CC(C)(C)OC(=O)N1CCC(CC2CC(c3cccc(Br)c3)=NO2)(C(=O)NCC2CCCCC2)CC1 (centres undefined) — higher, -0.4%
- O=C(c1cc2ccccn2n1)N1CCN(c2cccc(C(F)(F)F)c2)CC1 — higher, 19.8%
- Cc1ccc(S(=O)(=O)NC(=NC2CCCCC2)c2ccc(F)cc2)cc1 — lower, -31.6%
- CCc1ccc(-c2nn(-c3ccccc3)cc2C2SCC(=O)N2Cc2ccco2)cc1 (centres undefined) — higher, 11.4%
- O=C1CSC(c2cn(-c3ccccc3)nc2-c2cc3ccccc3oc2=O)N1Cc1ccco1 (centres undefined) — higher, 3.1%
- COc1ccc(/C=N/c2nc3ccccc3n2C)cc1OC — lower, -12.1%
- CCOC(=O)N1CCN(C(=O)C2CCN(Cc3ccc(O)c(OCC)c3)CC2)CC1 — lower, -15.5%
- O=C(c1ccccc1)N1CCCCC(S(=O)(=O)c2ccccc2)C1=O (centres undefined) — higher, 19.8%
- O=C(N/N=C/c1ccc(O)cc1O)c1ccc(NC(=O)C2CCCCC2)cc1 — lower, -73.3%
- Cc1cccc(OC(C)C(=O)N2CCCN(C)CC2)c1C (centres undefined) — higher, -5.8%
- O=C(Nc1ccc(N2CCOCC2)cc1)C1CC(=O)N(c2ccccc2)C1 (centres undefined) — lower, -35.3%
- O=C(NCc1ccccc1)C1CCC1 — lower, -29%
- O=C(NC(=S)NCc1ccccc1)C1CCCCC1 — higher, 11.8%
- CC(=O)N1CCc2cc(S(=O)(=O)NCC(=O)NCc3ccc(F)cc3)ccc21 — lower, -8%
- Nc1[nH]c(N=NC(=O)c2ccccc2)c2ccccc12 — lower, -58.4%
- CCOc1ccc(S(=O)(=O)N2CCCC(C(=O)N3CCN(CC)CC3)C2)cc1Cl (centres undefined) — lower, -13.6%
- CCN(CC)S(=O)(=O)c1cc(NC(=O)COC(=O)c2ccc(NC(=O)CC#N)cc2)ccc1C — lower, -16.4%
- Fc1ccc(Nc2nc(-c3ccncc3)nc3ccccc23)cc1 — higher, 1.1%
- C=CCNc1sc(C(=O)c2ccccc2)c(N)c1-c1nc2ccccc2s1 — lower, -19.4%
- O=C1N/C(=N/S(=O)(=O)c2ccccc2)S/C1=C/c1cccnc1 — lower, -12.1%
- O=C(O)c1ccc(CNCc2cccc(Oc3ccccc3)c2)cc1 — higher, -4.9%
- Cc1cc(C)nc(/N=C2/NC(=O)CS2)n1 — higher, 11.8%
- O=C(CSc1ncccc1C(=O)O)NC12CC3CC(CC(C3)C1)C2 — lower, -37.8%
- CC(C)(C)C(=O)COC(=O)c1cc2ccccc2cc1O — lower, -26.6%
- Cc1c(C)c2c(OCC(=O)N3CCC(C(=O)O)CC3)cc3c(c2oc1=O)CCC(C)(C)O3 — lower, -8.2%
- CC[n+]1c(/C=C/c2ccc(N(C)C)cc2)ccc2ccccc21 — higher, 0.8%
- CC[n+]1c(/C=C/c2ccc(OC)c(OC)c2)ccc2ccccc21 — lower, -81.5%
- CC(NS(=O)(=O)c1ccc(NC(=O)N2CCCCC2)cc1)c1ccccc1 (centres undefined) — lower, -19.3%
- O=C(Nc1cccnc1)OC1CCCC1 — lower, -40.3%
- Cc1cc(C)c(S(=O)(=O)Nc2ccncc2)cc1C — lower, -25.9%
- Cc1ccc(CCNS(=O)(=O)c2ccc3c(c2)NC(=O)CCS3)cc1 — lower, -8.7%
- CSc1ccccc1C(=O)Nc1ccc2c(c1)CCC2 — higher, -1%
- CCC(=O)NC(c1cccs1)c1cc(Cl)c2cccnc2c1O (centres undefined) — higher, 32.2%
- O=C(O)COc1ccccc1C(Nc1cccnc1)c1cc(Cl)c2cccnc2c1O (centres undefined) — higher, -3.2%
- CCCCC(=O)NC(c1cccs1)c1cc(Cl)c2cccnc2c1O (centres undefined) — lower, -31.4%
- Oc1c(C(Nc2ccccn2)c2cccnc2)cc(Cl)c2cccnc12 (centres undefined) — higher, 15.5%

In the case of `O=C(O)c1cc(S(=O)(=O)O)cc(Nc2c3ccccc3nc3ccccc23)c1O`, the inhibition is reported as 30.7% (active).
For `COc1cccc(CNC(=O)CCl)c1`, the inhibition was 73.9% (active).
With `Cc1cccc(NC(=O)c2ccc(C(=O)Nc3cccc(C)c3)nc2)c1` the inhibition was 62.8% (active).
For `CSc1ccc(CN2CCC(Cc3ccccc3)CC2)cc1`, the inhibition was 80.3% (active).
In the case of `C=CCN=c1scc(-c2ccc3c(c2)NC(=O)CO3)n1/N=C(\C)c1ccccn1`, the inhibition is reported as 50.6% (active).
In the case of `Cc1ccc(-c2nn(CC(=O)NCc3cc(-c4nn(C)c(=O)c5ccccc45)ccc3C)c(=O)c3ccccc23)cc1`, the inhibition is reported as 93.8% (active).
In the case of `O=C1NCCc2c1[nH]c1ccccc21`, the inhibition is reported as 10.2% and -8.1%.
For `O=C1NCCc2c1[nH]c1c(Cl)ccc(Cl)c21`, the inhibition was 79.2% (active).
With `COC(=O)C1(CC2CC(c3cccc(Br)c3)=NO2)CCN(C(=O)OC(C)(C)C)CC1` (centres undefined) the inhibition was 43.4% (active).
With `O=C1CSC(c2cn(-c3ccccc3)nc2-c2ccccc2)N1Cc1ccco1` (centres undefined) the inhibition was 51.6% (active).
With `O=C(NCc1ccccc1)C1CCCC1` the inhibition was 67.7% (active).
With `COc1ccc(CNCc2cccc(Oc3ccccc3)c2)cc1` the inhibition was 65.8% (active).
With `CCOc1ccc(C(Nc2cccnc2)c2cc(Cl)c3cccnc3c2O)cc1` (centres undefined) the inhibition was 67.5% (active).
For `CCCC(=O)NC(c1cccs1)c1cc(Cl)c2cccnc2c1O` (centres undefined), the inhibition was 55.3% (active).
